Screening results as filed in PubChem BioAssay.
POLI inh: blocks human DNA polymerase iota activity; Q9UNA4; Pol iota fluorescent replication assay, 10 min; Potency, µM (highest dose often 115 µM), usual class: inhibitors; hit rate 1% among 390,000
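Fluorescent replication assay read twice, at 0 min and 10 min after adding 50 nM (final) substrate. Enzyme (10 nM) and compounds were first incubated 15 min at room temperature; enzyme-free buffer wells were negative controls.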
Pol eta inh-1: DNA polymerase eta (human) inhibition | Q9Y253 | recombinant Pol eta, fluorescent DNA replication assay | Potency, µM (titrated, usually from 114 µM), most hits filed as inhibitors | hit rate 1.2% among 390,000
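Pol eta at 10 nM preincubated with compounds 15 min at room temperature; reaction started with fluorescent substrate (50 nM final) and read kinetically at 0 and 10 min.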
WRN inhibitor: WRN helicase (human) inhibition. Potency, µM (series often up to 114 µM), hits mostly inhibitors. hit rate 0.46% among 360,000. AID 651768. Q14191. WRN helicase unwinding, fluorescent forked duplex, kinetic; note: nearly all actives have a fitted effect of over 55% in size
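Kinetic fluorescence helicase assay: unwinding of a quenched forked DNA duplex (100 nM final) with 2 mM ATP final raises red fluorescence (525/598 nm). Compounds sat 15 min at room temperature with 20 nM WRN beforehand.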
POLB inh: DNA polymerase beta (human) inhibition | P06746 | Pol beta primer extension/strand displacement, fluorescence kinetic | Potency, µM (series often up to 114 µM), usual class: inhibitors | hit rate 1.3% among 340,000 | AID 485314
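Pol beta (10 nM) was preincubated with compound for 15 min at room temperature. The reaction was then started with 50 nM substrate and read immediately and after a further 10 min at room temperature.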
Pol kappa inh-1: inhibitors of human DNA polymerase kappa; Potency, µM (doses to about 107 µM), hits mostly inhibitors; AID 588579; hit rate 0.53% among 400,000; purified Pol kappa, fluorescent DNA synthesis assay, 10 min
Target sequence (Q9UBT6 whole entry, looked up): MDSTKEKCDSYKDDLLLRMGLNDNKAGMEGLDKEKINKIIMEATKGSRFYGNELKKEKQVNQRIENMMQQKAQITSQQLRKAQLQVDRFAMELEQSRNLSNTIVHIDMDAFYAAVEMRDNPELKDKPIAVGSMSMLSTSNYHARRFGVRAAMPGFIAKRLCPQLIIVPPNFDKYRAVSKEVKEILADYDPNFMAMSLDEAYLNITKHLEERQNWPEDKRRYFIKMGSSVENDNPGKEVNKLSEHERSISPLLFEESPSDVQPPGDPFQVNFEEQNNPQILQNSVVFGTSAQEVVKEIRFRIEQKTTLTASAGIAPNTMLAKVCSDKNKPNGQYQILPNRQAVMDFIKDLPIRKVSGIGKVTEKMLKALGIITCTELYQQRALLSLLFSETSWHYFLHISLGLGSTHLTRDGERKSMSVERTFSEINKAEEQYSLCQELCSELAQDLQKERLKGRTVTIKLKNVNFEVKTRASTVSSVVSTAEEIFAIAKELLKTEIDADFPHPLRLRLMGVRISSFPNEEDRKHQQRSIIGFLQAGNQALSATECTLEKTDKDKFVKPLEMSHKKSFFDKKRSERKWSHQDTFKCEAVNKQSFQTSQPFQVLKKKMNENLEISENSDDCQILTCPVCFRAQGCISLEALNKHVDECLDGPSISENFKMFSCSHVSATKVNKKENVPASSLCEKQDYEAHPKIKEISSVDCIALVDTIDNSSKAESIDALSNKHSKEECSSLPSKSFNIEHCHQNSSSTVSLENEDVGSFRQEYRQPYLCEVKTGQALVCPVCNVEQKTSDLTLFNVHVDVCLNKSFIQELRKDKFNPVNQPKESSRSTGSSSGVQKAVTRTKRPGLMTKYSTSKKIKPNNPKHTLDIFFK
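10 nM Pol kappa was preincubated with compounds for 15 min at room temperature. Reaction started with 50 nM (final) substrate. Fluorescence read kinetically at 0 and 10 min.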
FEN1 inh: blocks human flap endonuclease 1; Recombinant FEN1 flap cleavage, fluorescence, 15 min; Potency, µM (doses to about 114 µM), most hits filed as inhibitors; hit rate 0.35% among 390,000; note: nearly all actives have a fitted effect of over 65% in size
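Nuclease activity of 10 nM FEN1 was measured after 15 min of room-temperature exposure to titrated compounds, by adding 50 nM flap substrate and reading plates at 0 and 15 min.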
GALK confirm: confirmation of human galactokinase (GALK) inhibitors; shares compounds with Pol eta inh-1; purified GALK, Kinase-Glo ATP depletion luminescence; Potency, µM (series often up to 115 µM), most hits filed as inhibitors; hit rate 70% among 150; AID 2015
Redox cycling: generates H2O2 by redox cycling, flagging GALK artifacts; shares compounds with Pol eta inh-1; Phenol red-HRP H2O2 redox cycling, absorbance 600 nm; Potency, µM (highest dose often 115 µM), actives largely listed as inhibitors; hit rate 40% among 150
HEK293 tox: reduces HEK-293 cell viability in GALK counter-screen. HEK-293 viability, ATP luminescence (CellTiter-Glo), 24/48 h. hit rate 10% among 170. Potency, µM (top dose mostly 46.1 µM), most hits filed as inhibitors. shares compounds with Pol eta inh-1. AID 2547
Pol kappa inh-2: Pol kappa (human) inhibition, cherry-pick confirmation. hit rate 76% among 920. AID 720501. shares compounds with Pol eta inh-1. purified Pol-kappa, fluorescent strand-displacement substrate. Potency, µM, usual class: inhibitors
Pol eta inh-2: confirmation of human DNA polymerase eta inhibitors. AID 720502. hit rate 64% among 2,600. Potency, µM, most hits filed as inhibitors. shares compounds with Pol eta inh-1. Pol eta primer extension, TAMRA/BHQ fluorescence, 10 min
Of the large screens only hits and unclear results are named; the others gave an inactive call (follow-up assays come after a bar, where shown). Hits are enriched below; roughly 2.4% of the tested compounds scored in any of these assays. Calls come from the whole dose curve; as a rule, active = well fitted curve in the direction sought with a large enough effect; inconclusive = small, poorly fitted or top-dose-only effect, or another doubt; inactive = no such curve, though single readings can be large; an effect the other way counts as inactive or inconclusive.

Cn1nc2c(c1C(=O)O)CCCC2	POLI inh inconclusive, Pol eta inh-1 8.9µM, POLB inh inconclusive, Pol kappa inh-1 inconclusive | Pol eta inh-2 27
COc1ccc(C/C(O)=C(\C#N)c2nc3ccccc3s2)cc1	none | GALK confirm 42µM | Redox cycling inactive | HEK293 tox inactive
C/C=C\C=C/C(=O)Nc1cccc(C2=NOC3(C2)C[C@H](C(N)=O)N(C(=O)CC)C3)c1 (stereo partly drawn)	POLI inh inconclusive, Pol eta inh-1 inconclusive
O=C(CSCc1ccccc1)N1CCN(S(=O)(=O)c2ccc(F)cc2)CC1	none | GALK confirm inactive | Redox cycling inactive | HEK293 tox inactive
CC(C)c1ccc(S(=O)(=O)c2cnc(SCC(=O)Nc3cccc(C(F)(F)F)c3)nc2N)cc1	FEN1 inh inconclusive (no result: WRN inhibitor)
C=C(C)[C@@H]1C2=CC(C(=O)OC)=C(C[C@@H](C(=C)C)[C@H]3O[C@H]3C3=C[C@H]1OC3=O)O2	POLI inh inconclusive (no result: Pol eta inh-1, WRN inhibitor, POLB inh)
Cc1cc2c(n1-c1ccc(C(=O)NCCc3ccc(Cl)cc3)cc1)CCC(C)C2 (stereo not drawn)	none (no result: WRN inhibitor)
CCN(CC)C(=O)Nc1cnc2ccccc2c1	POLB inh inconclusive
O=C(O)c1cccc(NS(=O)(=O)c2ccc(-c3ccc(S(=O)(=O)Nc4cccc(C(=O)O)c4)cc3)cc2)c1	POLI inh inconclusive, Pol eta inh-1 inconclusive, POLB inh inconclusive, Pol kappa inh-1 50µM, FEN1 inh inconclusive | Pol kappa inh-2 21 | Pol eta inh-2 inconclusive
N#CCC(=O)Nc1ccc(C(=O)OCC(=O)NNC(=O)c2cccs2)cc1	POLI inh inconclusive, Pol eta inh-1 inconclusive (no result: POLB inh)
CC(=O)c1ccc(-n2c(CCC(=O)O)ccc2-c2cccs2)cc1	POLI inh inconclusive, Pol eta inh-1 inconclusive, POLB inh inconclusive
Cc1cn2c(=O)cc(COC(=O)c3cccc(NC(=O)COc4ccccc4)c3)nc2s1	none (no result: WRN inhibitor)
O=C(Nc1ccc(F)cc1F)c1ccc2c(O)c(S(=O)(=O)c3ccc(Cl)cc3)c(=O)[nH]c2c1	none (no result: WRN inhibitor)
Cc1ccc2onc(CNC(=O)NCc3ccccc3)c2c1	none (no result: WRN inhibitor)
CCOC(=O)c1c(NC(C)=O)c2c3c(sc2n1Cc1nc(-c2ccccc2Cl)oc1C)CCCC3	none (no result: Pol eta inh-1, WRN inhibitor)
Cc1ccc(NC(=O)C2CCN(S(=O)(=O)c3ccc4c(c3)NC(=O)C(C)S4)CC2)cc1C (stereo not drawn)	FEN1 inh inconclusive
Cc1cc(/C=C\c2nc(O)c([N+](=O)[O-])c(=O)[nH]2)c(C)n1-c1ccccc1	POLI inh 28µM, Pol eta inh-1 22µM, WRN inhibitor inconclusive, POLB inh 25µM, Pol kappa inh-1 89µM, FEN1 inh inconclusive | Pol eta inh-2 inconclusive
O=C1CCCC(O)=C1Sc1ccccc1C(=O)O	POLI inh 32µM, Pol eta inh-1 8.9µM, POLB inh 10µM, Pol kappa inh-1 inconclusive, FEN1 inh inconclusive | Pol eta inh-2 60
Cc1sc2nc(SCC(=O)N3CC(C)OC(C)C3)n(C)c(=O)c2c1C (stereo not drawn)	POLI inh inconclusive, Pol eta inh-1 16µM, POLB inh inconclusive | Pol eta inh-2 inconclusive
